Assay results from PubChem BioAssay (Tox21).
Records with an inconclusive call do not appear. A call without a number means that no potency is given here. Calls of active or inactive are those of the source. The call rests on the fitted dose curve.

Experiment: qHTS assay to identify small molecule agonists of the endoplasmic reticulum stress response signaling pathway - cell viability counter screen (AID 1159517); further: nearly all actives have a fitted effect of over 50% in size
Details: ESRE-bla HeLa viability, CellTiter-Glo luminescence, 5 h; series mostly up to 61 µM
From the text: U.S. Tox21 Program National Center for Advancing Translational Sciences [NCATS] NIH Chemical Genomics Center [NCGC] U.S. Environmental Protection Agency [EPA] National Institutes of Environmental Health Sciences [NIEHS] National Toxicology Program [NTP] U.S. Food and Drug Administration [FDA] Tox21 Assay Overview: Endoplasmic Reticulum (ER) plays an important role in cellular signaling, protein folding/maturation, stress response, lipid biosynthesis, calcium storage and release etc. Under stress conditions, proteins in ER misfold or unfold, and leading to the expression of ER stress responsive genes. ER stress has been associated with a variety of pathophysiological conditions such as cancer, inflammation, neurodegenerative diseases, diabetes, ischemic heart disease etc. To identify the compounds that induce ER stress response, an ER stress reporter cell line, CellSensor ESRE-bla HeLa (Life Technologies, Carlsbad, CA) containing a beta-lactamase reporter gene under control of the Endoplasmic reticulum Stress Response Element (ESRE) was used to screen Tox21 10K compound library. The cytotoxicity of the Tox21 compound library against the ESRE-bla HeLa cell line was tested in parallel by measuring cell viability using the CellTiter-Glo assay in the same wells.
Tox21 Assay Protocol Summary: ESRE-bla HeLa cells were dispensed at 1,500 cells/6 uL of assay medium per well into black wall/clear-bottom 1536-well plates using a Multidrop Combi (ThermoFisher Scientific, Waltham, MA) dispenser. After the assay plates were incubated at 37 C and 5% CO2 for an overnight, 23 nL of compounds dissolved in DMSO, positive controls or DMSO only was transferred to the assay plate by a Pintool station (Kalypsys, San Diego, CA). The assay plates were incubated at 37 C and 5% CO2 for 5 hr. One uL of LiveBLAzer B/G FRET substrate (Life Technologies) was added using a FRD (Flying Reagent Dispenser, Aurora Discovery, San Diego, CA) and the plates were incubated at room temperature for 2 hr. Fluorescence intensity (405 nm excitation, 460 nm and 530 nm emissions) was measured using an Envision plate reader (PerkinElmer, Shelton, CT). For cytotoxicity, 4 ul/well of CellTiter-Glo reagent was added into the assay plates using an FRD. After 30 min incubation at room temperature, the luminescence intensity was measured using a ViewLux plate reader (PerkinElmer).
Potency means the concentration at half of the fitted maximal effect.

SMILES | Potency
CCCCCCCCCCCCCCCS(=O)(=O)Oc1ccccc1 | inactive
CCC(CN)=C(c1ccccc1)c1ccccc1 | inactive
Oc1cccc(-c2c3nc(c(-c4cccc(O)c4)c4ccc([nH]4)c(-c4cccc(O)c4)c4nc(c(-c5cccc(O)c5)c5ccc2[nH]5)CC4)C=C3)c1 | inactive
C=CC(=O)OCC(CO)(COCC(COC(=O)C=C)(COC(=O)C=C)COC(=O)C=C)COC(=O)C=C | 3.42 µM (active)
CCCCN(CCCC)c1ccc(C(=O)c2ccccc2C(=O)O)c(O)c1 | 35 µM (active)
NNC(=O)c1cccc(C(=O)NN)c1 | inactive
CCCCCCCCCCCC(=O)NCCCN(C)C | 49 µM (active)
CCCCCCCCCOC(=O)c1ccc(O)cc1 | 54.2 µM (active)
CC(C)(C)NC(=O)[C@@H]1C[C@@H]2CCCC[C@@H]2CN1C[C@@H](O)[C@H](Cc1ccccc1)NC(=O)[C@H](CC(N)=O)NC(=O)c1ccc2ccccc2n1 | 49.6 µM (active)
Cc1cc(=O)oc2cc(N(C)C)ccc12 | inactive
Cc1cc(O)c(C(C)(C)C)cc1C(C)(C)C | 24.5 µM (active)
CSc1ccc2c(c1)C(N1CCN(C)CC1)Cc1ccccc1S2 (stereo not given) | 19 µM (active)
C[C@H]1[C@H]2CC[C@H]3[C@@H]4CC=C5C[C@@H](N(C)C)CC[C@]5(C)[C@H]4CC[C@]23CN1C | inactive
O=C(O)c1c(Cl)cccc1Cl | inactive
CC1=C(/C=C/C(C)=C/C=C/C(C)=C/C=O)C(C)(C)CCC1 | 38.7 µM (active)
CC(C)(C)c1ccc(C(=O)CCCN2CCC(OC(c3ccccc3)c3ccccc3)CC2)cc1 | 23.9 µM (active)
C[n+]1cc2c3c(ccc2c2ccc4cc5c(cc4c21)OCO5)OCO3 | 1.31 µM (active)
CC(C)(C)c1ccc(C(=O)O)cc1 | inactive
C[C@@H](NCCCc1cccc(C(F)(F)F)c1)c1cccc2ccccc12 | 23.9 µM (active)
OCCCCCCCCCCCCBr | inactive

SMILES | Potency
CCC(N)(CO)CO | inactive
NNc1nc(-c2ccccc2)cs1 | inactive
Nc1c2ccccc2nc2ccccc12 | inactive
COC(=O)C1=C(C)NC(C)=C(C(=O)OCC(C)C)C1c1ccccc1[N+](=O)[O-] (stereo not given) | inactive
CCN(C(=O)N(CC)c1ccccc1)c1ccccc1 | inactive
Cn1cc(C(=O)[C@@H]2CCc3nc[nH]c3C2)c2ccccc21 | inactive
CCCCCCCCCCCCCCCC[N+](C)(C)CCN(Cc1ccc(OC)cc1)c1ncccn1 | 21.3 µM (active)
O=c1[nH]cnc2nc[nH]c12 | inactive
O=c1c(-c2ccccc2)c1-c1ccccc1 | inactive
CC(C)OC(=O)c1cc2c(OCC(O)CNC(C)(C)C)cccc2[nH]1 (stereo not given) | inactive
Oc1c(Cl)cc(Cl)c2cccnc12 | inactive
CCCCN1C(=O)[C@@H]([C@H](O)C2CCCCC2)NC(=O)C12CCN(Cc1ccc(Oc3ccc(C(=O)O)cc3)cc1)CC2 | inactive
CCCCN1CCCC[C@H]1C(=O)Nc1c(C)cccc1C | inactive
O=S1(=O)CC(Cl)(Cl)C(Cl)(Cl)C1 | 4.9 µM (active)
COc1ccc(-c2ccc3cc(C(=O)O)ccc3c2)cc1C12CC3CC(CC(C3)C1)C2 | 10.7 µM (active)
OCCN1CCN(CC/C=C2/c3ccccc3Sc3ccc(C(F)(F)F)cc32)CC1 | 23.9 µM (active)
CCc1cc(SCc2sc(-c3ccc(C(F)(F)F)cc3)nc2CN2CCN(c3ccc(OC)cc3)CC2)ccc1OCC(=O)O | 54.9 µM (active)
COc1cc(-c2ccc(N=C=O)c(OC)c2)ccc1N=C=O | inactive
CSc1ccc(/C=C2/C(C)=C(CC(=O)O)c3cc(F)ccc32)cc1 | inactive
Cc1ccc(-n2nc(C(C)(C)C)cc2NC(=O)Nc2ccc(OCCN3CCOCC3)c3ccccc23)cc1 | inactive
